Compound activity as filed in PubChem.
Cav3 T inh: human Cav3.2 channel inhibition, primary screen | O95180 | Cav3.2-expressing cells, Fluo-4 calcium fluorescence FDSS; hits give low values | B-score at 10 µM | hit rate 4% among 100,000;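 active means single-dose well whose peak fluorescence ratio is a statistical outlier from its plate by either plate-standardised score or position-corrected B-score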
Target sequence (O95180 whole entry, looked up): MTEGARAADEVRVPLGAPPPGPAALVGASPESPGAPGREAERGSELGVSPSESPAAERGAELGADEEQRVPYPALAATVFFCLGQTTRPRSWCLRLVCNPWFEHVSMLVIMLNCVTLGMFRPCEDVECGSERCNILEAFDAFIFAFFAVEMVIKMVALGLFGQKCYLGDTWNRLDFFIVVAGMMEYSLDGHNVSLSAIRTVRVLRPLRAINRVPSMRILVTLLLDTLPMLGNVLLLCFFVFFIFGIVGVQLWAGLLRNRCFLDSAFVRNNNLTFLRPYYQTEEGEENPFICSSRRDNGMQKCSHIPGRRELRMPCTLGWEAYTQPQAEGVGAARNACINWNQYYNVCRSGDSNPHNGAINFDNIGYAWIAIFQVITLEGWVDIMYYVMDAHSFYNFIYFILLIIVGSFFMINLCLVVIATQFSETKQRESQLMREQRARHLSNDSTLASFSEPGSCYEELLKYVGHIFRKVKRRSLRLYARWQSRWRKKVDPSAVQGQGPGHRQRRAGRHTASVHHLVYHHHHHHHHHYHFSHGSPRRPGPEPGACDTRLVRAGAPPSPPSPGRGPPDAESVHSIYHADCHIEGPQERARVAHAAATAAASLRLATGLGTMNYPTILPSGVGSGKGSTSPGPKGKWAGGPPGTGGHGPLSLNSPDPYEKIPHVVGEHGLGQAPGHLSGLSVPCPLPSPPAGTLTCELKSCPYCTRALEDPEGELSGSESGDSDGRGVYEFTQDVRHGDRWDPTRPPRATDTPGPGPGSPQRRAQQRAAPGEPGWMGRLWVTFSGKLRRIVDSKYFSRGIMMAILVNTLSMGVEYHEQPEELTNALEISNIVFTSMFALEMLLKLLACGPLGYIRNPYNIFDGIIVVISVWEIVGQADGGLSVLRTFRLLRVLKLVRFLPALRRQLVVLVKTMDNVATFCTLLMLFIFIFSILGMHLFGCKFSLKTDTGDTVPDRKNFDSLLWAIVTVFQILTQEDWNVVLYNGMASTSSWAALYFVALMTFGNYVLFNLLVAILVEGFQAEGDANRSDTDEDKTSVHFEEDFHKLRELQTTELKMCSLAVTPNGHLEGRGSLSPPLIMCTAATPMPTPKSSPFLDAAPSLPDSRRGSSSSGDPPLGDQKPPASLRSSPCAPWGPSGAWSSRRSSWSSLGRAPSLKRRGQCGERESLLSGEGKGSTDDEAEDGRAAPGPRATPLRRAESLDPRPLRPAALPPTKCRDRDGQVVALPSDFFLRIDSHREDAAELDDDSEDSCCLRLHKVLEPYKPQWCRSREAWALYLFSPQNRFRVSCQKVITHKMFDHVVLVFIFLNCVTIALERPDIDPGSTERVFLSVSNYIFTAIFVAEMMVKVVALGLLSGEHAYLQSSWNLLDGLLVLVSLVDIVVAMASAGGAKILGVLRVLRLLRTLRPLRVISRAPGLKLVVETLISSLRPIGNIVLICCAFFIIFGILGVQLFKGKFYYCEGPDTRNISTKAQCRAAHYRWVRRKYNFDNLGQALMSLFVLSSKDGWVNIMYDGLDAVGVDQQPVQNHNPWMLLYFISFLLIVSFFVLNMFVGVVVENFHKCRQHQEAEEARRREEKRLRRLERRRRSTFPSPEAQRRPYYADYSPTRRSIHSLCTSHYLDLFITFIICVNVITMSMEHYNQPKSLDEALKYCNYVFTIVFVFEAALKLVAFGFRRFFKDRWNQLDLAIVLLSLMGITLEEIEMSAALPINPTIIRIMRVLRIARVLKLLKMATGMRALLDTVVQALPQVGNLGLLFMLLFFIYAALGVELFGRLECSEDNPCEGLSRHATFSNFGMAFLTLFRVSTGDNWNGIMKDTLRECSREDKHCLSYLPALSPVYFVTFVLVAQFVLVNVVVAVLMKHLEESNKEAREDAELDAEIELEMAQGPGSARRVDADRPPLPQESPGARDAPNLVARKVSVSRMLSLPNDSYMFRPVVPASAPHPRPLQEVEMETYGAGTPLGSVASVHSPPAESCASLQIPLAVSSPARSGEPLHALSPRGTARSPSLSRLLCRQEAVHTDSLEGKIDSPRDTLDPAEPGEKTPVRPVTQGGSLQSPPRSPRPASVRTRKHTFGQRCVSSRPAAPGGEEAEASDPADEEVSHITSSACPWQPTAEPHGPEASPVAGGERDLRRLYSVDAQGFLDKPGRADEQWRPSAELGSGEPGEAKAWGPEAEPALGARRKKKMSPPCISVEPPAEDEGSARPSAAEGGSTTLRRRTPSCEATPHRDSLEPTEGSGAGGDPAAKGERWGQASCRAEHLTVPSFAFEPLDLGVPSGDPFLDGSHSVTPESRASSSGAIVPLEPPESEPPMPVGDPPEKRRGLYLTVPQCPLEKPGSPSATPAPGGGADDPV
IL1B NFkB inh: blocks IL-1B driven NFkB nuclear translocation in HUVEC cells. HUVEC IL-1B NFkB p65 nuclear translocation imaging. inhibition, % at 2 µM. hit rate 0.43% among 94,000. AID 796;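 active means inhibition above about 30% together with a positive call from visual inspection of the well image, limit read from the data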;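 further: nuclear over cytoplasmic p65 intensity ratio measured by imaging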
NFkB transloc pot: enhances IL-1B driven NFkB nuclear translocation; activation, % at 2 µM; AID 819; hit rate 0.3% among 94,000; HUVEC IL-1B NFkB p65 nuclear translocation imaging;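 active means activation above 40%, about the mean plus 3 SD, also judged a hit on visual image review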;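 further: percent activation is computed from the nuclear over cytoplasmic p65 intensity ratio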
HUVEC tox IL1B: toxic to HUVEC cells under IL-1B stimulation; hit rate 0.41% among 94,000; cell count reduction, % at 2 µM; HUVEC cell count loss, Hoechst imaging, IL-1B stimulated; AID 845;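 active means cell count reduction more than 3 SD above the screen-wide mean, cut at about 70% in these data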
Numbers stand for hits. Compounds with a hit are over-represented: about 4.4% of the library has one in this group of screens.

Screening O=C(COC(=O)c1ccc(Br)o1)Nc1ccc(S(=O)(=O)N2CCCC2)cc1 returned Cav3 T inh inactive, IL1B NFkB inh inactive, NFkB transloc pot inactive and HUVEC tox IL1B inactive.
CC(C)(Oc1ccc(Cl)cc1)C(=O)N1CCN(c2ccccn2)CC1 was read as Cav3 T inh -4.49, IL1B NFkB inh inactive, NFkB transloc pot inactive and HUVEC tox IL1B inactive.
For COC(=O)c1ccccc1Sc1c(/C=N/OC(=O)c2ccccc2)c(C(F)(F)F)nn1C the results were Cav3 T inh inactive, IL1B NFkB inh 44, NFkB transloc pot inactive and HUVEC tox IL1B inactive.
Screening CCOc1cc(S(=O)(=O)Nc2ccccc2CC)ccc1Cl returned Cav3 T inh -5.76, IL1B NFkB inh inactive, NFkB transloc pot inactive and HUVEC tox IL1B inactive.
C=CCc1ccc(OCCOCCN(C)C)c(OC)c1 was read as Cav3 T inh inactive, IL1B NFkB inh inactive, NFkB transloc pot inactive and HUVEC tox IL1B inactive.
CC(C)N(Cc1nc(-c2ccc(Cl)cc2)no1)C(=O)CCCN1C(=O)c2ccccc2C1=O was read as Cav3 T inh -5.01.
Screening CC(=O)n1cc([C@@H]2C=C(C(=O)Nc3ccccc3)O[C@H](OCCCCO)C2)c2ccccc21 returned Cav3 T inh inactive.
Screening O=C(Nc1ccc2c(c1)OCO2)C(c1ccccc1)N1CCN(C(=O)c2ccco2)CC1 (stereo not drawn) returned Cav3 T inh inactive.
`Nc1ncnc2nc(Sc3ccc(Cl)cc3)[nH]c12` gave Cav3 T inh inactive, IL1B NFkB inh 34.1, NFkB transloc pot inactive and HUVEC tox IL1B inactive.
Screening COc1ccc(CCCNC(=O)CC#N)cc1OC returned Cav3 T inh inactive, IL1B NFkB inh inactive, NFkB transloc pot inactive and HUVEC tox IL1B inactive.
`COc1ccc(C(=O)NC(C)c2nnc(SCC(=O)Nc3nc4ccccc4s3)n2C)cc1` (stereo not drawn) gave Cav3 T inh inactive, IL1B NFkB inh inactive, NFkB transloc pot inactive and HUVEC tox IL1B inactive.
Screening O=C(N[C@@H](Cc1ccc(O)cc1)C(=O)O)c1ccc(C(F)(F)F)cc1 returned Cav3 T inh inactive.
CCOc1ccc(C(=O)Nc2nnc(C)s2)cc1OCC was read as Cav3 T inh inactive, IL1B NFkB inh inactive, NFkB transloc pot inactive and HUVEC tox IL1B inactive.
`CC(C)CCN1CC(C(=O)NCc2ccccc2)CC1=O` (stereo not drawn) gave Cav3 T inh -5.3, IL1B NFkB inh inactive, NFkB transloc pot inactive and HUVEC tox IL1B inactive.
O=C(CN1C(=O)c2ccccc2S1(=O)=O)NCCSC1CCCCC1 was read as IL1B NFkB inh inactive, NFkB transloc pot inactive and HUVEC tox IL1B inactive.
`Cn1c(=O)[nH]c(=O)c2c1nc(N1CCN(c3cccc(Cl)c3)CC1)n2CCCc1ccccc1` gave Cav3 T inh inactive, IL1B NFkB inh inactive, NFkB transloc pot inactive and HUVEC tox IL1B inactive.
`CCOC(=O)/C=c1\s/c(=C\c2c(OCC)ccc3ccccc23)c(=O)n1CC(=O)NCC1CCCO1` (stereo not drawn) gave Cav3 T inh -6.4, IL1B NFkB inh inactive, NFkB transloc pot inactive and HUVEC tox IL1B inactive.
Screening O=c1c2ccccc2nc(-c2ccc(Cl)cc2)n1C1CCS(=O)(=O)C1 (stereo not drawn) returned Cav3 T inh -4.17.
Screening COc1ccc(CC(=O)Nc2cccc(-c3nnc(-c4ccccc4)o3)c2)cc1OC returned Cav3 T inh inactive, IL1B NFkB inh inactive, NFkB transloc pot inactive and HUVEC tox IL1B inactive.
`O=C1c2cccc3c(O)ccc(c23)C(=O)N1Cc1ccccc1` gave Cav3 T inh -10.1, IL1B NFkB inh inactive, NFkB transloc pot inactive and HUVEC tox IL1B inactive.
`N#Cc1c(-c2ccccc2)c(-c2ccccc2)nn(CC(=O)NNC(=O)Nc2ccc(Cl)c(Cl)c2)c1=O` gave Cav3 T inh -6.51, IL1B NFkB inh inactive, NFkB transloc pot inactive and HUVEC tox IL1B inactive.
CCN(CC)C(NC(=O)Cc1ccccc1)C(Cl)(Cl)Cl (stereo not drawn) was read as Cav3 T inh inactive, IL1B NFkB inh inactive, NFkB transloc pot inactive and HUVEC tox IL1B inactive.
Cc1ccccc1C(=O)Nc1nc(=S)ss1 was read as Cav3 T inh -4.97, IL1B NFkB inh inactive, NFkB transloc pot inactive and HUVEC tox IL1B inactive.
`Cc1cccc2cc(CN(Cc3ccc(F)cc3)C(=O)N(C)C)c3nnnn3c12` gave Cav3 T inh -6.1, IL1B NFkB inh inactive, NFkB transloc pot inactive and HUVEC tox IL1B inactive.
For CC(=O)Nc1nc(=S)ss1 the results were Cav3 T inh inactive, IL1B NFkB inh inactive, NFkB transloc pot inactive and HUVEC tox IL1B inactive.
CCCCCCCCCCCC(=O)c1c(O)cccc1O was read as Cav3 T inh inactive.
Screening CCOc1cc(S(=O)(=O)NC2CC2)c(OCC)cc1-n1cnnn1 returned Cav3 T inh inactive, IL1B NFkB inh inactive, NFkB transloc pot inactive and HUVEC tox IL1B inactive.
Nc1c(Cl)cc(-c2csc(NC(CO)c3nc4ccccc4n3CCOCCO)n2)cc1Cl (stereo not drawn) was read as Cav3 T inh inactive.
Screening CC(=O)c1c(C)[nH]c(C(=O)OCC(=O)N(C)C)c1C returned Cav3 T inh inactive, IL1B NFkB inh inactive, NFkB transloc pot inactive and HUVEC tox IL1B inactive.
O=C(ON=C1CCN(S(=O)(=O)c2ccccc2)CC1)c1ccc(F)cc1 was read as Cav3 T inh inactive, IL1B NFkB inh inactive, NFkB transloc pot inactive and HUVEC tox IL1B inactive.
`Cc1ccc(N(C)C(=O)N2CCN(c3ccccn3)CC2)cc1` gave Cav3 T inh inactive, IL1B NFkB inh inactive, NFkB transloc pot 66.7 and HUVEC tox IL1B inactive.
Screening CCOc1cc(/C=C(/C#N)C(=O)Nc2ccc(O)cc2)cc(Br)c1O returned Cav3 T inh -7.9, IL1B NFkB inh inactive, NFkB transloc pot inactive and HUVEC tox IL1B inactive.
Screening Cc1cc(C)nc(SCc2nnc(SCc3ccccc3Cl)o2)n1 returned Cav3 T inh -6.2, IL1B NFkB inh inactive, NFkB transloc pot inactive and HUVEC tox IL1B inactive.
`CN1/C(=N\O)c2cccc3cccc1c23` gave Cav3 T inh -4.4, IL1B NFkB inh inactive, NFkB transloc pot inactive and HUVEC tox IL1B inactive.
`CCCCCn1c(CN2CCN(c3cc(Cl)ccc3C)CC2)nc2c1c(=O)[nH]c(=O)n2C` gave Cav3 T inh -4.44, IL1B NFkB inh inactive, NFkB transloc pot inactive and HUVEC tox IL1B inactive.
For COCCn1c(C)cc(C(=O)CSc2ccc3ccccc3n2)c1C the results were Cav3 T inh inactive, IL1B NFkB inh inactive, NFkB transloc pot inactive and HUVEC tox IL1B inactive.
For COc1ccc(NS(=O)(=O)c2cc(C)ccc2NC(=O)c2cc(C)oc2C)cc1 the results were Cav3 T inh -6.9, IL1B NFkB inh inactive, NFkB transloc pot inactive and HUVEC tox IL1B inactive.
